Data as given in PubChem BioAssay (NCI).
About 83,000 compounds went through this panel and 20% of them were active in at least one assay; those are over-represented in the sample as a whole.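 Method: cells in 96-well plates; compound added at one concentration; 48 h incubation; percent growth measured; values under 10 scored active.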 Active and inactive are the calls of the source.

Experiments:
Assay in all cases: NCI-60 one-dose screen, 48 h (100 = growth as untreated, 0 = no growth, -100 = all killed)
Conditions in all cases: 10 µM unless noted
NCI-H23 lung = system: NCI-H23 lung
NCI-H226 lung = system: NCI-H226 lung
NCI-H322M lung = system: NCI-H322M lung
HOP-62 NSCLC = system: HOP-62 NSCLC
NCI-H460 lung = system: NCI-H460 lung
NCI-H522 lung = system: NCI-H522 lung
A549/ATCC NSCLC = system: A549/ATCC NSCLC
786-0 renal = system: 786-0 renal
COLO 205 colon = system: COLO 205 colon
DU-145 prostate = system: DU-145 prostate
K-562 leukemia = system: K-562 leukemia
MALME-3M melanoma = system: MALME-3M melanoma
MDA-MB-231 breast = system: MDA-MB-231 breast
RXF 393 renal = system: RXF 393 renal
SF-268 CNS = system: SF-268 CNS
SF-295 CNS = system: SF-295 CNS
SF-539 CNS = system: SF-539 CNS
UACC-257 melanoma = system: UACC-257 melanoma
M14 melanoma = system: M14 melanoma
HCT-15 colon = system: HCT-15 colon

Measured: growth

CCn1c2c(c3ccccc31)SC1c3cccn3CCN1C2=S (stereo not given)
inactive: NCI-H23 lung 93.7% | NCI-H226 lung 108% | NCI-H322M lung 89.8% | HOP-62 NSCLC 103% | NCI-H460 lung 98.9% | NCI-H522 lung 82.1% | A549/ATCC NSCLC 88.5% | 786-0 renal 102% | COLO 205 colon 109% | DU-145 prostate 102% | K-562 leukemia 105% | MALME-3M melanoma 112% | MDA-MB-231 breast 96.7% | RXF 393 renal 151% | SF-268 CNS 96.4% | SF-295 CNS 106% | SF-539 CNS 97.9% | UACC-257 melanoma 98% | M14 melanoma 94.4% | HCT-15 colon 82.3%

CCCCCCCCCCC[C@@H](C[C@H]1OC(=O)[C@H]1CCCCCC)OC(=O)[C@@H](CC(C)C)NC=O
inactive: NCI-H23 lung 70.1% | NCI-H226 lung 72.6% | NCI-H322M lung 94.2% | HOP-62 NSCLC 72.3% | NCI-H460 lung 42.9% | NCI-H522 lung 59.9% | A549/ATCC NSCLC 83.6% | 786-0 renal 44.8% | COLO 205 colon 81% | DU-145 prostate 92.2% | K-562 leukemia 45.2% | MALME-3M melanoma 89.4% | MDA-MB-231 breast 60.9% | RXF 393 renal 44.1% | SF-268 CNS 65.2% | SF-295 CNS 24.7% | SF-539 CNS 63.1% | UACC-257 melanoma 99.6% | M14 melanoma 62.6% | HCT-15 colon 34.8%

O=C(Nc1ccc(Cl)cc1)c1cc2c(cc1O)[nH]c1ccccc12
inactive: NCI-H226 lung 35.9% | NCI-H322M lung 26.9% | NCI-H460 lung 12.5% | A549/ATCC NSCLC 30% | COLO 205 colon 87.3% | DU-145 prostate 28.4% | K-562 leukemia 10.9% | MALME-3M melanoma 23.1% | MDA-MB-231 breast 36.1% | SF-268 CNS 34.4% | SF-539 CNS 12.4% | M14 melanoma 31% | HCT-15 colon 32%
active: NCI-H23 lung -22.5% | HOP-62 NSCLC -2.15% | NCI-H522 lung -14.4% | 786-0 renal 6.54% | RXF 393 renal 1.97% | SF-295 CNS -43% | UACC-257 melanoma -21.1%

CCC(C)CC(C)C(=O)c1c(O)ccn(OC)c1=O (stereo not given)
inactive: NCI-H23 lung 84.7% | NCI-H226 lung 84.2% | NCI-H322M lung 69.2% | HOP-62 NSCLC 54.8% | NCI-H460 lung 77.8% | NCI-H522 lung 90.9% | A549/ATCC NSCLC 90.8% | 786-0 renal 101% | COLO 205 colon 109% | DU-145 prostate 66.8% | K-562 leukemia 69.3% | MALME-3M melanoma 80.7% | MDA-MB-231 breast 61.7% | RXF 393 renal 72.5% | SF-268 CNS 54.2% | SF-295 CNS 87.1% | SF-539 CNS 63.2% | UACC-257 melanoma 97.7% | M14 melanoma 71.1% | HCT-15 colon 29.9%

Cc1ccsc1/C=C/C1=NCCCN1C
inactive: NCI-H23 lung 97% | NCI-H226 lung 100% | NCI-H322M lung 102% | HOP-62 NSCLC 100% | NCI-H460 lung 116% | NCI-H522 lung 91% | A549/ATCC NSCLC 99.7% | 786-0 renal 92.5% | COLO 205 colon 101% | DU-145 prostate 112% | K-562 leukemia 101% | MALME-3M melanoma 97% | MDA-MB-231 breast 99.3% | RXF 393 renal 113% | SF-268 CNS 111% | SF-295 CNS 95.6% | SF-539 CNS 119% | UACC-257 melanoma 110% | M14 melanoma 100% | HCT-15 colon 109%

COc1ccc(C2CC(c3cccc(Nc4ccnc5cc(Cl)ccc45)c3)=NN2C=O)cc1 (stereo not given)
active: NCI-H522 lung -35.5% | COLO 205 colon -44.3% | DU-145 prostate 2.95% | RXF 393 renal -5.62% | SF-295 CNS 2.43% | SF-539 CNS -1.14%
inactive: NCI-H23 lung 10.7% | NCI-H226 lung 46.3% | NCI-H322M lung 62.5% | HOP-62 NSCLC 27% | NCI-H460 lung 11.2% | A549/ATCC NSCLC 25.5% | 786-0 renal 34.7% | K-562 leukemia 14.4% | MALME-3M melanoma 55.8% | MDA-MB-231 breast 24.3% | SF-268 CNS 44.5% | UACC-257 melanoma 63.3% | M14 melanoma 25.2% | HCT-15 colon 27.8%

O=C1NCN(c2ccccc2)C12CCN(CCCC(c1ccc(F)cc1)c1ccc(F)cc1)CC2
inactive: NCI-H23 lung 72.9% | NCI-H226 lung 94.1% | NCI-H322M lung 60.4% | HOP-62 NSCLC 82.9% | NCI-H460 lung 37.3% | NCI-H522 lung 61.2% | A549/ATCC NSCLC 57.8% | 786-0 renal 49.2% | COLO 205 colon 27.1% | DU-145 prostate 76% | MALME-3M melanoma 39.9% | MDA-MB-231 breast 78% | RXF 393 renal 39.9% | SF-268 CNS 71.4% | SF-295 CNS 17.1% | SF-539 CNS 50.9% | HCT-15 colon 49.6%
active: K-562 leukemia 6.41% | UACC-257 melanoma -15.8% | M14 melanoma 9.99%

[O-]/[N+](=C\C=C\c1ccccc1)c1ccccc1
inactive: NCI-H23 lung 103% | NCI-H226 lung 97.8% | NCI-H322M lung 113% | HOP-62 NSCLC 116% | NCI-H460 lung 107% | NCI-H522 lung 102% | A549/ATCC NSCLC 144% | 786-0 renal 101% | COLO 205 colon 141% | DU-145 prostate 111% | K-562 leukemia 98.1% | MALME-3M melanoma 158% | MDA-MB-231 breast 102% | RXF 393 renal 405% | SF-268 CNS 101% | SF-295 CNS 102% | SF-539 CNS 103% | UACC-257 melanoma 127% | M14 melanoma 115% | HCT-15 colon 104%

COc1ccc2c3c(c(OCCCN(C)C)nc2c1)-c1ccc(Cl)cc1C3=O
inactive: NCI-H226 lung 32.1% | DU-145 prostate 15.3% | SF-268 CNS 43.9% | SF-295 CNS 86% | SF-539 CNS 13.9% | UACC-257 melanoma 86.9%
active: NCI-H23 lung -2.72% | NCI-H322M lung 3.92% | HOP-62 NSCLC 10% | NCI-H460 lung -81.2% | NCI-H522 lung -64.3% | A549/ATCC NSCLC -64.1% | 786-0 renal -40.3% | COLO 205 colon -45.2% | K-562 leukemia -59% | MALME-3M melanoma -57.5% | MDA-MB-231 breast -62.3% | RXF 393 renal -91.9% | M14 melanoma -59.2% | HCT-15 colon -89.4%

O=C(Cn1ccnc1)NC(c1ccccc1)c1ccccc1
inactive: NCI-H23 lung 94.8% | NCI-H226 lung 100% | NCI-H322M lung 98.7% | HOP-62 NSCLC 96% | NCI-H460 lung 103% | NCI-H522 lung 93.2% | A549/ATCC NSCLC 105% | 786-0 renal 103% | COLO 205 colon 109% | DU-145 prostate 112% | K-562 leukemia 98.6% | MALME-3M melanoma 104% | MDA-MB-231 breast 99.6% | RXF 393 renal 104% | SF-268 CNS 97.7% | SF-295 CNS 97.6% | SF-539 CNS 86.2% | UACC-257 melanoma 104% | M14 melanoma 102% | HCT-15 colon 101%

CCOC(=O)c1c(NC(=O)C2CCCCC2C(=O)O)sc2c1CCCC2 (stereo not given)
inactive: NCI-H23 lung 99.4% | NCI-H226 lung 95.5% | NCI-H322M lung 86.4% | HOP-62 NSCLC 104% | NCI-H460 lung 109% | NCI-H522 lung 94% | A549/ATCC NSCLC 97.6% | 786-0 renal 106% | COLO 205 colon 114% | DU-145 prostate 108% | K-562 leukemia 102% | MALME-3M melanoma 109% | MDA-MB-231 breast 105% | RXF 393 renal 114% | SF-268 CNS 105% | SF-295 CNS 96.3% | SF-539 CNS 102% | UACC-257 melanoma 92.1% | M14 melanoma 106% | HCT-15 colon 106%

O=[N+]([O-])c1ccc(Oc2cccc(C(F)(F)F)c2)c([N+](=O)[O-])c1
inactive: NCI-H23 lung 27.7% | NCI-H226 lung 47.6% | NCI-H322M lung 90.3% | HOP-62 NSCLC 101% | NCI-H460 lung 95.6% | A549/ATCC NSCLC 97.2% | 786-0 renal 47.5% | DU-145 prostate 95.2% | K-562 leukemia 11.2% | MALME-3M melanoma 52.3% | MDA-MB-231 breast 19.7% | RXF 393 renal 53.6% | SF-268 CNS 32.2% | SF-295 CNS 108% | SF-539 CNS 36.9% | UACC-257 melanoma 53.7% | HCT-15 colon 19%
active: NCI-H522 lung -16% | COLO 205 colon 2.36% | M14 melanoma 9.6%

C=CC1=C(C(=O)O)N2C(=O)[C@@H](NC(=O)/C(=N\O)c3csc(N)n3)[C@H]2SC1 (stereo in doubt)
inactive: NCI-H23 lung 96% | NCI-H226 lung 101% | NCI-H322M lung 109% | HOP-62 NSCLC 105% | NCI-H460 lung 105% | NCI-H522 lung 106% | A549/ATCC NSCLC 99.4% | 786-0 renal 105% | COLO 205 colon 103% | DU-145 prostate 113% | K-562 leukemia 104% | MALME-3M melanoma 111% | MDA-MB-231 breast 105% | RXF 393 renal 117% | SF-268 CNS 108% | SF-295 CNS 104% | SF-539 CNS 95.2% | UACC-257 melanoma 96.3% | M14 melanoma 114% | HCT-15 colon 105%

COc1ccc(-c2csc(NC(=O)c3cc(OC)c(OC)c(OC)c3)n2)cc1
inactive: NCI-H23 lung 114% | NCI-H226 lung 94.1% | NCI-H322M lung 99.1% | HOP-62 NSCLC 91.2% | NCI-H460 lung 103% | NCI-H522 lung 107% | A549/ATCC NSCLC 102% | 786-0 renal 102% | COLO 205 colon 105% | DU-145 prostate 112% | K-562 leukemia 113% | MALME-3M melanoma 96.2% | MDA-MB-231 breast 109% | RXF 393 renal 87.9% | SF-268 CNS 102% | SF-295 CNS 91.9% | SF-539 CNS 112% | UACC-257 melanoma 98.5% | M14 melanoma 116% | HCT-15 colon 107%

Cc1cc(NC(=O)Nc2cc(Cl)ccc2C)no1
inactive: NCI-H23 lung 88.3% | NCI-H226 lung 105% | NCI-H322M lung 146% | HOP-62 NSCLC 96.2% | NCI-H460 lung 102% | NCI-H522 lung 103% | A549/ATCC NSCLC 108% | 786-0 renal 102% | COLO 205 colon 143% | DU-145 prostate 111% | K-562 leukemia 80.8% | MALME-3M melanoma 191% | MDA-MB-231 breast 100% | RXF 393 renal 126% | SF-268 CNS 100% | SF-295 CNS 112% | SF-539 CNS 94.1% | UACC-257 melanoma 115% | M14 melanoma 109% | HCT-15 colon 100%
